Assay results from PubChem BioAssay.
Unmarked numbers belong to inactive results. How the calls were made is not given here.

What follows are molecules tested on Aerobactin synthetase IucA (Klebsiella pneumoniae, hypervirulent) (assay: biochemical IucA inhibition screen of LOPAC library by absorbance (AID 1346212;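 further: 100% = no compound wells and 0% = no enzyme wells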)). Conditions: IucA enzyme assay, absorbance (OD) readout; active compounds read low;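 tested at 8 µM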.

SMILES	remaining activity
N[C@H](CO)C(=O)O	106%
COc1ccc([C@@H]2Sc3ccccc3N(CCN(C)C)C(=O)[C@@H]2OC(C)=O)cc1	109%
CCCC(=O)NCCc1c2n(c3ccc(OC)cc13)Cc1ccccc1-2	89.8%
CCOC(=O)Nc1ccc(NCc2ccc(F)cc2)nc1N	97.8%
Cc1cc(C)c(NC(=O)C[C@H](CC(=O)O)c2cccc3ccccc23)c(C(=O)N2CCC3(CCCC3)CC2)c1	103%
COc1ccc(NC=O)c(C(=O)CCNC(C)=O)c1	95%
CC(=O)SCC[N+](C)(C)C	117%
OC[C@H]1NC[C@H](O)[C@@H](O)[C@@H]1O	100%
c1ccc(C(NCCNC(c2ccccc2)c2ccccc2)c2ccccc2)cc1	117%
CCCC1O[C@@H]2C[C@H]3[C@@H]4CCC5=CC(=O)C=C[C@]5(C)[C@H]4[C@@H](O)C[C@]3(C)[C@]2(C(=O)CO)O1 (stereo not given in full)	115%
CCc1c(C)[nH]c2c1C(=O)C(CN1CCOCC1)CC2 (stereo not given)	121%
Oc1cc(O)cc(/C=C/c2ccc(O)c(O)c2)c1	125%
COc1cccc(NC(=O)/C=C/c2ccc(Cl)cc2)c1	101%
COc1ccccc1N1CCN(CCN(C(=O)c2ccc(F)cc2)c2ccccn2)CC1	117%
N=C1Sc2ccccc2C2=NCCCN12	118%
CC[C@H](NC(=O)c1c(C)c(-c2ccccc2)nc2ccccc12)c1ccccc1	114%
COc1ccc2c(c1)c(CC(=O)O)c(C)n2Cc1ccc(F)cc1	101%
O=C(NCCNCC(O)COc1ccc(O)cc1)N1CCOCC1 (stereo not given)	118%
Nc1ccc(CCNc2ncnc3c2ncn3C2OC(CO)C(O)C2O)cc1 (stereo not given)	124%
COC(=O)[C@@H]1[C@H]2C[C@H]3c4[nH]c5ccccc5c4CCN3C[C@@H]2CC[C@@H]1O	124%

SMILES	remaining activity
C[N+](C)(C)CCCCCCCCCC[N+](C)(C)C	91.8%
CNc1ncnc2c1ncn2[C@H]1C[C@H](OP(=O)(O)O)[C@@H](COP(=O)(O)O)O1	124%
CSc1nc(N)c2ncn([C@@H]3O[C@H](COP(=O)(O)OP(=O)(O)OP(=O)(O)O)[C@H](O)C3O)c2n1 (stereo not given in full)	109%
CCOC(=O)C1=C(C)NC(C)=C(C(=O)OC)C1c1cccc(Cl)c1Cl (stereo not given)	99.8%
CC(C)NC[C@@H](O)c1ccc(O)c(O)c1	119%
C=CCN1CCc2c(cc(O)c(O)c2Br)[C@@H](c2ccccc2)C1	116%
c1cnc2c(c1)ccc1cccnc12	101%
NC(=O)CNCCC(c1ccccc1)c1ccccc1	118%
CC[C@@H]1Cc2cc(O)ccc2C2=C1c1ccc(O)cc1C[C@H]2CC	89.7%
Cc1cccc(C)c1OCC(C)N (stereo not given)	113%
COc1cc2c(cc1O)CC[C@@H]1[C@@H]2CC[C@]2(C)[C@@H](O)CC[C@@H]12	116%
Cn1cc(C2=C(c3ccc(Cl)cc3Cl)C(=O)NC2=O)c2ccccc21	116%
CC1CN(S(=O)(=O)c2cccc3cnccc23)CCN1 (stereo not given)	102%
Fc1ccc(C(OCCCc2cnc[nH]2)c2ccc(F)cc2)cc1	111%
O=C1Cc2c([nH]c3ccc(Br)cc23)-c2ccccc2N1	125%
CCCCCC(O)CCCC(=O)O (stereo not given)	101%
OC[C@H]1O[C@@H](n2cnc3c(N[C@H]4CC5CCC4C5)ncnc32)[C@H](O)[C@@H]1O (stereo not given in full)	99.3%
O=C(Nc1cccc(C(=O)Nc2ccc(S(=O)(=O)O)c3cc(S(=O)(=O)O)cc(S(=O)(=O)O)c23)c1)Nc1cccc(C(=O)Nc2ccc(S(=O)(=O)O)c3cc(S(=O)(=O)O)cc(S(=O)(=O)O)c23)c1	88.6%
NC(=S)c1ccc[n+]([C@@H]2O[C@@H](COP(=O)([O-])OP(=O)(O)OC[C@H]3O[C@@H](n4cnc5c(N)ncnc54)C(OP(=O)(O)O)[C@H]3O)C(O)C2O)c1 (stereo not given in full)	97.1%
C[C@@H](NC(=O)/C(C#N)=C/c1ccc(O)c(O)c1)c1ccccc1	97.8%
